PPARg SRC-3 ag – PPARgamma agonists recruiting SRC-3 coactivator, primary screen, biochemical; Peroxisome proliferator-activated receptor gamma (Homo sapiens), P37231; biochemical PPARgamma/SRC-3 coactivator recruitment assay; activation, % at 8 µM; 200,000 compounds, 0.26% hits; AID 731, 2007; in the data active means activation above about 23%
TR-FRET SRC-2 ct – TR-FRET signal artefacts, primary screen, artefact control for PPARgamma SRC-2 agonist project, biochemical. TR-FRET artefact counter-screen; hits give high values. TR-FRET ratio at 8 µM. 200,000 compounds, 0.4% hits
SRC3 TRFRET art – TR-FRET detection interference compounds, artefact control for PPARgamma SRC-3 recruitment agonists, biochemical, TR-FRET ratio; TR-FRET artefact counter-screen, PPARgamma/SRC-3 format; hits give high values; TR-FRET ratio at 8 µM; 99,000 compounds, 0.39% hits; AID 1048, 2008
SRC1 TRFRET art – TR-FRET detection interference compounds, primary screen, artefact control for PPARgamma SRC-1 recruitment agonists, biochemical, TR-FRET emission ratio; TR-FRET detection artefact counter-screen; hits give high values; TR-FRET ratio at 8 µM; 99,000 compounds, 0.34% hits; AID 1051, 2008; in the data active means TR-FRET ratio above about 2300
PPARg SRC-2 ag – agonists of PPARg-SRC-2 recruitment, primary screen, biochemical, HTS; 200,000 compounds, 0.34% hits; PPARgamma LBD-SRC-2 recruitment; AID 1032, 2008; activation, % at 8 µM; in the data active means activation above about 22%
PPARg SRC-1 ag – PPARgamma agonists recruiting SRC-1 coactivator, primary screen, biochemical. PPARgamma-SRC-1 coactivator recruitment biochemical assay. 200,000 compounds, 0.41% hits. Peroxisome proliferator-activated receptor gamma (Homo sapiens), P37231. activation, % at 8 µM; in the data active means activation above about 19%
PPARg SRC2 conf – agonists of PPARgamma SRC-2 coactivator recruitment, confirmation, biochemical, HTS | AID 1297, 2008 | 790 compounds, 52% hits | activation, % at 8 µM | biochemical SRC-2 recruitment by PPARgamma | shares compounds with PPARg SRC-3 ag; in the data active means activation above about 22%
PPARg SRC1 conf – PPARgamma agonists recruiting SRC-1 coactivator, confirmation, biochemical; activation, % at 8 µM; AID 1300, 2008; shares compounds with PPARg SRC-3 ag; 790 compounds, 43% hits; PPARgamma–SRC-1 coactivator recruitment biochemical assay; in the data active means activation above about 20%
PPARg SRC3 ag – PPARgamma-driven SRC-3 coactivator recruitment agonists, confirmation, biochemical; shares compounds with PPARg SRC-3 ag; 790 compounds, 29% hits; biochemical PPARgamma-SRC-3 coactivator recruitment, agonist mode; activation, % at 8 µM; in the data active means activation above about 24%
Numbers stand for hits; 0 = inactive; - = no result shown. Most compounds without a hit are left out; they make up all but 0.9% or so of the library. Unless noted, no stated cut-off is given here; in the data, active means TR-FRET ratio above about 2000; inactive means the rest.

SMILES	PPARg SRC-3 ag	TR-FRET SRC-2 ct	SRC3 TRFRET art	SRC1 TRFRET art	PPARg SRC-2 ag	PPARg SRC-1 ag	PPARg SRC2 conf	PPARg SRC1 conf	PPARg SRC3 ag
CC1CCCCN1S(=O)(=O)c1ccc(C(=O)Nc2ccccc2-c2nc3ccccc3[nH]2)cc1 (stereo not drawn)	0	0	0	0	0	0	-	-	-
CCC(=O)NC(Nc1sc2c(c1C(=O)OC)CCCC2)(C(F)(F)F)C(F)(F)F	0	0	-	-	0	0	-	-	-
O=c1c2cccnc2[nH]c(=S)n1Cc1ccccc1	0	0	0	0	0	0	-	-	-
Cc1cc2cc(CNC(=O)c3ccc(S(=O)(=O)N4CCCCC4)cc3)ccc2n1C	111.0	4697	-	-	74.5	83.3	173.0	143.3	101.9
CCOC(=O)N1CCN(C(=O)c2cc3c(s2)-c2ccccc2OC3)CC1	37.8	0	-	-	0	20.5	0	0	0
COC(=O)CSc1ncnc2c1sc1nc3c(cc12)COC(C)(C)C3	0	0	0	0	23.8	0	0	0	0
CCCC(C)NC(=O)CSc1nc(-c2ccccc2)cn1N (stereo not drawn)	0	0	0	0	0	0	-	-	-
C#CCOCCOCCOCCNc1nc(N2CCN(C(=O)Cn3cc(CCCN=C(N)N)nn3)CC2)nc(N2CCN(C(=O)[C@H](C)n3cc(CCCN=C(N)N)nn3)CC2)n1	0	0	0	0	0	0	-	-	-
Cc1cc(N2C(=O)C(O)=C(C(=O)c3ccc(C)o3)C2c2cccs2)no1 (stereo not drawn)	44.8	2253	-	-	37.0	34.6	0	0	0
Cc1ccc(/C=C(\C#N)c2nn(-c3ccccc3)c(N)c2C#N)cc1	0	0	0	0	0	0	-	-	-
N#Cc1ccc(-c2ccc3c(c2)OCO3)nc1SCC(=O)OCc1ccccc1	46.1	1976	-	-	0	39.6	50.6	42.6	25.2
CC(C)OC(=O)c1sc2nc(-c3ccccc3)ccc2c1N	0	0	-	-	0	0	-	-	-
[2H]c1c([2H])c([2H])c(C(=O)c2sc(N3CCCCCC3)nc2-c2ccccc2)c([2H])c1[2H]	28	0	-	-	0	0	0	0	0
Cc1ccc2oc(-c3ccc(NC(=O)c4ccncc4)cc3O)nc2c1	0	0	0	0	0	0	-	-	-
CCCOc1ccc(C2C(C(=O)c3ccco3)=C(O)C(=O)N2CCCn2ccnc2)cc1 (stereo not drawn)	0	0	-	-	0	18.9	0	0	0
Cc1ccc(CN2C(=O)C3CCCN3c3ccc(C#N)cc32)cc1 (stereo not drawn)	29.3	0	-	-	0	0	0	0	0
Cn1cccc1/C=C1\CCc2ccccc2C1=O	0	0	0	0	0	0	-	-	-
COC(=O)c1sccc1NC(=O)c1cc(-c2cccc(C)c2)nc2ccccc12	0	2058	-	-	26	0	0	0	0
Cn1c(=O)cc(SCC(=O)Nc2cccnc2)c2ccccc21	93.1	3288	-	-	61.9	66.0	28.4	0	0
Cc1ccccc1OCCOc1ccccc1C=C(C#N)C#N	0	2050	2057	0	0	20	0	0	0
Cc1ccc(OC/C(O)=C(\C#N)c2nc3ccccc3s2)cc1	0	0	0	0	0	0	-	-	-
COc1ccc(S(=O)(=O)Nc2ccc3c(c2)OCO3)cc1C	0	0	-	-	24.2	0	0	0	0
CCn1c2c(c3cc(Br)ccc31)CCC/C2=N\O	61	2351	-	-	39	34	45	30	29
COc1ccc(CC(=O)Nc2ccc(-c3nc4cc(C)ccc4o3)c(O)c2)cc1OC	0	0	-	-	0	43	41	28	25

High-throughput results as filed in PubChem.
